Structures are written as SMILES. Values without a mark were called inactive. For some of these results: Results with a measured potency or affinity are listed apart. Calls of active or inactive are those of the source. Unless noted, how the calls were made is not given here.

Assay [1] can be described thus: antimalarial activity against Dd2 strain (AID 2302;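 active means growth inhibition above 50% at the single 2 µM test dose, taken to imply half-maximal potency below 2 µM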;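 further: 0% = DMSO untreated growth and 100% = chloroquine plus artemisinin killed control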). As to conditions: P. falciparum Dd2 in RBCs, LDH growth readout, 72 h; at 2 µM; active compounds read high.
A short description of assay [2]: HepG2 cytotoxicity, primary screen, cytotoxicity control for P. falciparum antimalarial project, cell-based, ATP luminescence (AID 2303;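 active means inhibition above 50%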;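 further: 0% = DMSO wells and 100% = digitonin-killed cells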). The following applies: HepG2 viability, 24-48 h, at 10 µM, active compounds read high.
In assay [3] the target is L-lactate dehydrogenase (Plasmodium falciparum (isolate CDC / Honduras)) (UniProt Q27743). The assay is described as follows: PfLDH activity inhibition – cell lysate, 3D7 strain, counter-screen for P. falciparum growth inhibition project (AID 2304).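 Further: 0% = vehicle and 100% = reference inhibitor.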 As to conditions: P. falciparum 3D7 crude extract, LDH APAD/NBT absorbance; at 2 µM; active compounds read high.
Assay [4] can be described thus: inhibition of 3D7 malaria parasite growth – strain 3D7 (AID 2306).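 Further: 0% = DMSO wells and 100% = chloroquine plus artemisinin control wells.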 As to conditions: P. falciparum 3D7 erythrocytic growth, LDH absorbance, 72 h; at 2 µM; active compounds read high.
For assay [5], the target named is Calcium-dependent protein kinase 1 (Plasmodium falciparum (isolate 3D7)) (UniProt P62344). In words: PfCDPK1 kinase inhibitors, biochemical, TCAMS library (AID 1159585; cut-off not given, nearly all actives have IC50 up to about 0.98 µM;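 further: inhibitors leave more ATP so luminescence rises with inhibition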). The following applies: recombinant PfCDPK1, Kinase-Glo ATP depletion luminescence. (In general: Kinase-Glo reads ATP consumption through a luciferase reaction.)
Assay [6] concerns the target Plasmodium falciparum protein kinase 6 (PK6, PF3D7_1337100) (UniProt Q8IDW1). The assay is described as follows: PfPK6 kinase inhibitors, biochemical, TCAMS library (AID 1159586). The following applies: recombinant PfPK6, Kinase-Glo ATP depletion luminescence.
Assay [7] concerns the target Protein kinase 7 (PK7), Plasmodium falciparum 3D7 (PF3D7_0213400) (UniProt Q7YTF7). In words: inhibition of Plasmodium PK7 catalytic activity – biochemical, TCAMS antimalarial set, Kinase-Glo luminescence (AID 1159587). The following applies: recombinant PfPK7, Kinase-Glo ATP depletion luminescence.
Assay [8] addresses Calcium-dependent protein kinase 4 (Plasmodium falciparum (isolate 3D7)) (UniProt Q8IBS5). The assay is described as follows: PfCDPK4 kinase inhibitors, biochemical, TCAMS library (AID 1159588; cut-off not given, nearly all actives have IC50 up to about 0.91 µM). The following applies: recombinant PfCDPK4, Kinase-Glo ATP depletion luminescence.

Sequence of Protein kinase 7 (PK7), Plasmodium falciparum 3D7 (PF3D7_0213400) (Q7YTF7 1-343): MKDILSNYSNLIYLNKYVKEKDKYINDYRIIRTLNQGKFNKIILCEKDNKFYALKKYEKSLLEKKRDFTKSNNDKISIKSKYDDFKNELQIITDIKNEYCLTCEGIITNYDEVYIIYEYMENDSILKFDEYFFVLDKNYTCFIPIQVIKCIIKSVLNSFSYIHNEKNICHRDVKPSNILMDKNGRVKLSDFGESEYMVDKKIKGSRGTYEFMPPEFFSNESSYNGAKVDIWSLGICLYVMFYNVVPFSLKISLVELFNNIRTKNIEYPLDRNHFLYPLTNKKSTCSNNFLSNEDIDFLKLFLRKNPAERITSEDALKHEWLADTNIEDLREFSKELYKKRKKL
Sequence of Calcium-dependent protein kinase 4 (Plasmodium falciparum (isolate 3D7)) (Q8IBS5 whole entry, looked up): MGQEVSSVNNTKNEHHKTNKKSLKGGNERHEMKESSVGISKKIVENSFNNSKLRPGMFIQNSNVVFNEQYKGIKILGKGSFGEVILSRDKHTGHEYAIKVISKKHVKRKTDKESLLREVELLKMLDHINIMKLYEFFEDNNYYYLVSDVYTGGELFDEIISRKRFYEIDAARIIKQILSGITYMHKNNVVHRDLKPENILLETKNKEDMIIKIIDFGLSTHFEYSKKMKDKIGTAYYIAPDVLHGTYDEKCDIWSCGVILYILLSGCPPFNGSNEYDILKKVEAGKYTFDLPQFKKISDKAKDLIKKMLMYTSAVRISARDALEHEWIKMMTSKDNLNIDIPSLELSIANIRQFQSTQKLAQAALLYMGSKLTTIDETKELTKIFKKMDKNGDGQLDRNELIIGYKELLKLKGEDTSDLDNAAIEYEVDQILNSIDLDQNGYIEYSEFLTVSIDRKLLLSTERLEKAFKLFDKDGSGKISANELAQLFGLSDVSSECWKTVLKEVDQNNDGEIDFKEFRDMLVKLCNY
Sequence of Calcium-dependent protein kinase 1 (Plasmodium falciparum (isolate 3D7)) (P62344 whole entry, looked up): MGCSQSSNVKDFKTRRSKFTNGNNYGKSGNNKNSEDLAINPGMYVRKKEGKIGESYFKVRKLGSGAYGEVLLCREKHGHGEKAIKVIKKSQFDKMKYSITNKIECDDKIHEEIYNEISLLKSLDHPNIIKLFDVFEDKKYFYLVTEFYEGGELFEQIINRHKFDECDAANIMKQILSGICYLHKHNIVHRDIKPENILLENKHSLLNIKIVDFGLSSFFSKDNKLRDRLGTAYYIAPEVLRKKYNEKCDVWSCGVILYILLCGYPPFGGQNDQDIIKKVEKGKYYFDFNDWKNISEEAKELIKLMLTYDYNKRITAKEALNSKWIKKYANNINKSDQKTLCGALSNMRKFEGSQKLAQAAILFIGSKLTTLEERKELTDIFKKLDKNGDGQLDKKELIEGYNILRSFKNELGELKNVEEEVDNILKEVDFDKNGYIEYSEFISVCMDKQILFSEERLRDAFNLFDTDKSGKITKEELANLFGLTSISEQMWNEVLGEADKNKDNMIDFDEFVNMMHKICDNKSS
Sequence of Plasmodium falciparum protein kinase 6 (PK6, PF3D7_1337100) (Q8IDW1 1-305): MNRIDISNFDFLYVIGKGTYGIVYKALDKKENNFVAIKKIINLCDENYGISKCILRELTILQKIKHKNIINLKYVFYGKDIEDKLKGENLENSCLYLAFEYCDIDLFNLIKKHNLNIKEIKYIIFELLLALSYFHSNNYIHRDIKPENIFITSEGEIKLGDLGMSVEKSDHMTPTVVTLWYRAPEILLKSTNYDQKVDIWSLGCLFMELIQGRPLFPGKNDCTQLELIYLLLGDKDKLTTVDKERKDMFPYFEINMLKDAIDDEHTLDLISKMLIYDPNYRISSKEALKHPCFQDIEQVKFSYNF
Sequence of L-lactate dehydrogenase (Plasmodium falciparum (isolate CDC / Honduras)) (Q27743 whole entry, looked up): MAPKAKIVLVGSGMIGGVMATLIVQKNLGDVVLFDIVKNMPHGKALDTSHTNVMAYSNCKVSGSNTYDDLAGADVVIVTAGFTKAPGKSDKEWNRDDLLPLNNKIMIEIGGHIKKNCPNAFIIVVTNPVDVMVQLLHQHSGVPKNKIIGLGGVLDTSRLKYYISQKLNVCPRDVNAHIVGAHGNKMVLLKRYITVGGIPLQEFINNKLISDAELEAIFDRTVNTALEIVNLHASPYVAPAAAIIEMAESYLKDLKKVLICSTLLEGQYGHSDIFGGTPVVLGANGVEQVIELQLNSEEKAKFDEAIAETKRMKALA

Turning to `COc1ccc(CCN(C)CCCOc2ccc(NC(=O)COc3cccc4sc5ccccc5c(=O)c34)cc2)cc1OC`, the growth inhibition in assay [1] is 90% (active); in assay [4], 94% (active). For the same molecule, the results for the inhibition in assay [2] and in assay [3] were 99% (active) and 1%, respectively. Also, the outcome in assay [5], in assay [6], in assay [7] and in assay [8] was inactive.
For `COc1ccc2ncc(F)c(CCN3CC[C@H](NC(=O)c4ccc5c(n4)NC(=O)CS5)[C@H](O)C3)c2n1`, the growth inhibition in assay [1] and in assay [4] was 88% (active) throughout. Further, the inhibition in assay [2] is 20%; in assay [3], 0%. Also, the outcome in assay [5], in assay [6], in assay [7] and in assay [8] was inactive.
In the case of `CCN(CCCN1CCCCC1)c1cc(C)nc(Nc2cc(Cl)cc(Cl)c2)n1`, the values for the growth inhibition in assay [1] and in assay [4] were 99% (active) and 100% (active), respectively. Moreover, the inhibition was 34% in assay [2] and -3% in assay [3]. Further, the result in assay [5], in assay [6], in assay [7] and in assay [8] was inactive.
In the case of `COc1ccc2ncc(F)c(CCN3CC[C@@H](CNCc4nc5c(cc4C)SCC(=O)N5)C3)c2n1`, the growth inhibition in assay [1] was 42%; in assay [4] it was 91% (active). Further, the inhibition in assay [2] is 14%; in assay [3], 1%. The outcome in assay [5], in assay [6], in assay [7] and in assay [8] was inactive.
In the case of `CC(Oc1c(C2CCN(CCCCNC(=O)c3ccc(-c4ccc(Cl)cc4)cc3)CC2)ccc2c1CCCC2)C(N)=O` (stereo not given), the growth inhibition in assay [1] is 16%; in assay [4], 99% (active). For the same molecule, the inhibition was 100% (active) in assay [2] and 3% in assay [3]. The outcome in assay [5], in assay [6], in assay [7] and in assay [8] was inactive.
For the molecule `Cc1cc(N[C@@H](Cc2ccccc2)C(=O)NCc2cccs2)nc(NCCc2ccccn2)n1`, the growth inhibition in assay [1] is 49%; in assay [4], 93% (active). Further, the inhibition in assay [2] was -4%; in assay [3], -2%. In addition, the outcome in assay [5], in assay [6], in assay [7] and in assay [8] was inactive.
For `CC(C)CC(=O)N1CCNC[C@@H]1C(=O)NC1CC1`, the values for the growth inhibition in assay [1] and in assay [4] were -2% and 82% (active), respectively. Besides, the inhibition in assay [2] was -7%; in assay [3], -4%. In addition, the result in assay [5], in assay [6], in assay [7] and in assay [8] was inactive.
`CC(C)c1ccc(NC(=O)c2ccc(C(=O)NC3CCN(Cc4ccsc4)C3)cc2)cc1` (stereo not given): the growth inhibition in assay [1] was 28%; in assay [4], 82% (active). The inhibition in assay [2] was 17%; in assay [3] it was -2%. In addition, the result in assay [5], in assay [6], in assay [7] and in assay [8] was inactive.
As to `NC(=O)c1ccc(C(=O)Nc2cccc(-c3cccc(-c4nc5ccc(C(F)(F)F)cc5[nH]4)c3)c2)cc1`, the growth inhibition was 36% in assay [1] and 100% (active) in assay [4]. Besides, the inhibition in assay [2] was 63% (active); in assay [3] it was -5%. The outcome in assay [5], in assay [6], in assay [7] and in assay [8] was inactive.
For the molecule `COc1ccc(C(=O)CCC(=O)N(Cc2ccc(-c3ccc(CNCCc4ccc(S(C)(=O)=O)cc4)cn3)cc2)C(C)CN(C)C)cc1F` (stereo not given), the growth inhibition in assay [1] is 85% (active); in assay [4], 98% (active). Besides, the inhibition was 13% in assay [2] and -8% in assay [3]. The result in assay [5], in assay [6], in assay [7] and in assay [8] was inactive.
On to `CC1CN(c2ccc(C(=O)NCC3CC3)cc2NC(=O)OCc2ccccc2)CC(C)O1` (stereo not given), for which the growth inhibition was 76% (active) in assay [1] and 91% (active) in assay [4]. Moreover, the values for the inhibition in assay [2] and in assay [3] were -5% and -2%, respectively. Moreover, the outcome in assay [5], in assay [6], in assay [7] and in assay [8] was inactive.
Take `c1cncc(NCc2ccc(-c3cc4ccncc4cc3OC3CCNCC3)s2)c1`: the growth inhibition in assay [1] was 19%; in assay [4], 100% (active). In addition, the figures for the inhibition in assay [2] and in assay [3] were 4% and 2%, respectively. In addition, the result in assay [5], in assay [6], in assay [7] and in assay [8] was inactive.
As for `O=C(CCCCCNC(=O)c1ccc(O)c(-c2ccc(Cl)c(Cl)c2)c1)NC1CCCCCC1`, the growth inhibition in assay [1] is 3%; in assay [4] it was 92% (active). For the same molecule, the inhibition in assay [2] is -4%; in assay [3], 2%. Further, the outcome in assay [5], in assay [6], in assay [7] and in assay [8] was inactive.
Regarding `O=C(Cn1c(CCc2cccc(F)c2F)cc(=O)c2ccccc21)N(Cc1ccc(-c2ccc(C(F)(F)F)cc2)cc1)C1CCN(CCO)CC1`, the growth inhibition in assay [1] is 84% (active); in assay [4], 91% (active). In addition, the inhibition was 82% (active) in assay [2] and 0% in assay [3]. The outcome in assay [5], in assay [6], in assay [7] and in assay [8] was inactive.
In the case of `O=C(Nc1ccc(CCNCCCc2ccccc2)cc1)Nc1ccc(Cl)c(Cl)c1`, the growth inhibition is 99% (active) in assay [1] and 100% (active) in assay [4]. For the same molecule, the inhibition was 33% in assay [2] and -1% in assay [3]. Besides, the outcome in assay [5], in assay [6], in assay [7] and in assay [8] was inactive.
As to `O=C(Cc1ccccc1)NC1(c2ccccc2)CCN(CCc2c[nH]c3ccc(F)cc23)CC1`, the growth inhibition in assay [1] was 62% (active); in assay [4] it was 87% (active). Also, the values for the inhibition in assay [2] and in assay [3] were 29% and 2%, respectively. Moreover, the result in assay [5], in assay [6], in assay [7] and in assay [8] was inactive.
As to `COc1cccc(-c2cnc(N)c(-c3nc4ccc(C(F)(F)F)cc4[nH]3)c2)c1`, the growth inhibition in assay [1] was 30%; in assay [4], 99% (active). Further, the results for the inhibition in assay [2] and in assay [3] were 5% and -4%, respectively. Further, the outcome in assay [5], in assay [6], in assay [7] and in assay [8] was inactive.
Regarding `CC(C)(C)c1ccc(NC(=O)c2cccc(CN3CCCN(Cc4ccsc4)CC3)c2)cc1`, the figures for the growth inhibition in assay [1] and in assay [4] were 3% and 96% (active), respectively. Moreover, the inhibition in assay [2] was 33%; in assay [3], -4%. Besides, the result in assay [5], in assay [6], in assay [7] and in assay [8] was inactive.
Consider `CCCN(CCC)C(=O)c1cc(-c2cccc(C)c2)nc2ccccc12`, for which the growth inhibition is 59% (active) in assay [1] and 86% (active) in assay [4]. The values for the inhibition in assay [2] and in assay [3] were 17% and -6%, respectively. The outcome in assay [5], in assay [6], in assay [7] and in assay [8] was inactive.
Turning to `O=C(NCCCCN1CCC(c2ccc(-c3ccco3)cc2)CC1)c1ccc(NC(=O)c2ccc(Cl)cc2)cc1`, the growth inhibition in assay [1] was 97% (active); in assay [4] it was 100% (active). Besides, the inhibition was 26% in assay [2] and 6% in assay [3]. The result in assay [5], in assay [6], in assay [7] and in assay [8] was inactive.

As a reminder, the inhibition is the change of the read-out against control, counted positive when it falls.

The record behind these values is PubChem BioAssay.
